Only some compounds are listed: those with a hit (about 4.2% of all), similar ones and a draw of the others.
hcDAF-12 act – activates DAF-12 receptor from parasite H. contortus; HEK293 hcDAF-12 lit1-tk-luc reporter, luminescence; 0% DMSO, 100% Δ7-dafachronic acid; activation, % at 6.8 µM; 370,000 tested, 1.4% active; AID 652067;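 active = activation above the mean of all tested compounds plus 3 SD, cut at about 5.5% in these data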;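 also: 100% = response to 3 µM Δ7-dafachronic acid high control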
hgDAF12 agonist – hgDAF-12 agonism, primary luciferase screen. HEK293 GAL4-hgDAF12 UAS-luciferase reporter, agonist luminescence; normalized to butyrate control. activation, % at 6.8 µM. 370,000 tested, 1.8% active;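 active = activation above a cutoff set at the mean of all screened compounds plus 3 SD, cut at about 10% in these data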;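 also: 0% = DMSO wells and 100% = sodium butyrate wells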
Wnt act – activates Wnt/beta-catenin signaling in a reporter cell assay; activator, plate reader; activation, % at 9.35 µM; 300,000 tested, 1.2% active; AID 743398; in the data active = activation above about 30%, passing the limit was not always enough; inconclusive = no clear call, values can overlap the other calls;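 also: 0% = neutral control wells and 100% = positive control wells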
ssDAF-12 act – activates DAF-12 receptor from parasite S. stercoralis. HEK293 ssDAF-12/GRIP1 lit1-tk-luc reporter, luminescence; % of 3 µM dafachronic acid response. activation, % at 6.8 µM. 370,000 tested, 1% active. AID 652126;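 active = activation above the mean over all tested compounds plus 3 SD, cut at about 0.9% in these data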;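 also: 0% = DMSO-only wells and 100% = 3 µM delta7-dafachronic acid wells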
DAX1 inh – DAX1 (NR0B1) inhibition, primary screen | inhibition, % at 6.8 µM | 370,000 tested, 1.1% active | HEK293T StAR-luciferase reporter, SF-1/DAX-1 repression relief;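 active = inhibition above the mean over all tested compounds plus 3 SD, cut at about 3.6% in these data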;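 also: 0% = DAX-1 cells with DMSO and 100% = cells lacking DAX-1 with DMSO; higher inhibition means more luminescence from relief of DAX-1 repression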
esBAF inh – inhibitors of esBAF chromatin remodeling in mouse ES cells | AID 602393 | reporter increase, % at 12.5 µM | Bmi1-luciferase knock-in reporter, 24 h; 100% = twice the neutral-well signal | 350,000 tested, 2% active; in the data active = activation above about 40%; inconclusive = no clear call, values can overlap the other calls;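 also: 0% = median of the plate's neutral control wells and 100% = double that signal; a rise in the Bmi1 reporter signal indicates esBAF inhibition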
Ring1 derepress – de-represses Ring1 in mouse ESCs, confirming esBAF inhibition | mouse ESC E14, Ring1 mRNA RT-qPCR fold change | fold change at 33 µM | 550 tested, under 10 active | shares compounds with esBAF inh;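 active = Ring1 gene expression raised more than 2-fold over untreated cells in both replicates at either tested dose; inconclusive = only one replicate above 2-fold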;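 also: Ring1 transcript normalised to actin housekeeping signal by TaqMan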
Fgf4 repress – esBAF inhibition confirmed by Fgf4 repression; shares compounds with esBAF inh; mouse ESC E14, Fgf4 mRNA qPCR fold change; active compounds read low; Fgf4 expression fold change at 33 µM; 550 tested, 4% active; AID 743177;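 active = Fgf4 expression under 0.8 fold of control in both repeat measurements at one or both tested doses; inconclusive = under 0.8 fold in just a single repeat measurement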;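 also: Fgf4 transcript normalised to actin in duplex TaqMan qPCR; cells exposed to compound for 24 h before lysis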
esBAF Bmi1 qPCR – confirmation of esBAF inhibitors: Bmi1 de-repression in mouse ESCs | shares compounds with esBAF inh | mouse ESE14 ES cells, Bmi1 mRNA qPCR fold; active compounds read high | fold change at 33 µM | 550 tested, under 10 active | AID 743180;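 active = Bmi1 expression fold change above 6 at either tested concentration, seen in replicate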;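 also: higher fold means more Bmi1 de-repression and stronger esBAF inhibition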
A549 cytotox – cytotoxicity in A549 cells; cell viability change % (negative = cytotoxic), % at 25 µM, hits read low; plate reader; 550 tested, under 10 active; shares compounds with esBAF inh; call rule not given here
HepG2 cytotox SP – HepG2 cell cytotoxicity at single point. plate reader; active compounds read low. 550 tested, 4% active. activity change, negative = inhibition, % at 25 µM. shares compounds with esBAF inh; in the data active = activity change below about -50%
HEK293 cytotox SP – kills or reduces viability of HEK293 cells | shares compounds with esBAF inh | HEK293 cytotoxicity, plate reader | activity change, negative = inhibition, % at 25 µM, hits read low | 550 tested, 3% active | AID 743190; in the data active = activity change below about -38%, passing the limit was not always enough
Starred values were filed as active, the others as inactive; u = inconclusive; x = no result given.

SMILES	hcDAF-12 act	hgDAF12 agonist	Wnt act	ssDAF-12 act	DAX1 inh	esBAF inh	Ring1 derepress	Fgf4 repress	esBAF Bmi1 qPCR	A549 cytotox	HepG2 cytotox SP	HEK293 cytotox SP
Cn1c(COc2ccccc2)nc2ccccc21	0.5	6.0	42.3*	-0.7	-0.8	57.2*	1.04	0.894	1.52	-19.7	-23.4	-20.8
Cc1noc(C)c1C(=O)Nc1nc2ccccc2s1	3.4	4.6	7.9	0.1	2.9	72.1*	1.26	1.11	1.58	-19.1	7.9	-28.5
O=C(CCCC(=O)c1ccccc1)NCCc1ccccc1	-1.4	0.2	4.4	-0.7	-0.1	-6.8	x	x	x	x	x	x
COc1ccc(-c2cc(C(=O)N3CCN(c4ccccc4)CC3)no2)cc1	4.9	10.3	-3.5	0.6	1.5	60.0*	1.31	0.927	1.65	4.0	34.4	-9.0
Cc1ccc(OCc2cc(C(=O)NC(C)Cc3cccnc3)no2)cc1C (configuration not stated)	2.4	6.3	18.4	-0.6	1.1	71.6*	1.11	1	1.85	-0.1	-11.5	-11.0
CN(C)S(=O)(=O)c1cc(NC(=O)CN2CCCc3ccccc32)ccc1Cl	1.6	0.5	3.5	-1.0	-0.8	8.8	x	x	x	x	x	x
O=C(O)c1ccc(N/N=C/c2ccc3c(c2)OCO3)cc1	-1.2	-4.6	-0.7	-1.7	-0.3	x	x	x	x	x	x	x
O=C(Oc1ccc(-c2cn3c(n2)SCC3)cc1)c1ccccc1	-0.8	2.3	x	-1.2	0.1	-6.8	x	x	x	x	x	x
O=C(Cc1cccs1)Nc1nc2c(s1)CCCC2	-0.7	-3.9	13.4	-1.8	0.9	59.2*	1.03	0.793*	1.31	-27.5	9.1	-54.6*
CN(C)c1ccc(C=Cc2nccc3ccccc23)cc1	3.7	2.8	3.3	0.2	0.7	70.1*	1.46	1.07	4.22	-47.7	-74.5*	-63.1*
CN(C)C(=O)c1cccc(-c2ccc3c(c2)[C@H]2[C@H](CCN2S(=O)(=O)c2ccccc2)[C@@H](CO)N3)c1	x	x	x	x	x	7.6	x	x	x	x	x	x
CCC(=O)N[C@@H]1CC[C@@H](CC(=O)NCc2cc(F)cc(F)c2)O[C@H]1CO	x	x	x	x	x	3.9	x	x	x	x	x	x
CS(=O)(=O)c1ccccc1C(=O)Nc1ccc(-c2nc3ccccc3o2)cc1	-1.5	6.6	22.3	-1.3	0.2	66.7*	1.19	1.07	2.19	-5.9	0.4	4.0
O=C(c1ccncc1)N1N=C(c2ccc(Cl)cc2)CC1c1ccccc1O (configuration not stated)	2.2	7.3	17.5	0.6	0.9	80.3*	1.37	0.826	1.62	12.2	23.6	5.0
c1ccc(-c2csc(Nc3cccnc3)n2)nc1	-0.1	6.6	x	-0.6	1.4	61.1*	1.11	1.06	1.34	-15.4	-14.4	-5.6
Cc1ccc(NC(=O)Nc2ccc(F)c(Cl)c2)cc1	0.8	6.7	47.3*	-1.0	0.7	64.4*	0.944	1.31	1.55	-9.2	-18.2	-33.2
O=S(=O)(N[C@H]1CC[C@@H](CCn2cc(-c3cccc(F)c3)nn2)O[C@@H]1CO)c1ccccc1	x	x	x	x	x	9.5	x	x	x	x	x	x
Cc1ccc(N=Nc2cc(C)ccc2O)c(C)c1	0.8	1.9	17.0	-0.1	1.0	86.6*	1.05	u	1.66	-8.2	-50.3*	-14.2
Cc1ccc(NC(=O)C2CCCN(c3ncccn3)C2)cc1C (configuration not stated)	1.3	3.6	11.2	0.2	1.1	55.1*	1.2	0.928	1.61	-5.9	-32.2	-10.2
CCOc1ccc2oc(C(=O)NCC3CCCO3)c(C)c2c1 (configuration not stated)	2.0	5.3	-2.3	-0.3	2.5	38.7	x	x	x	x	x	x
Clc1cccc2sc(N3CCCCC3)nc12	0.8	4.1	x	-0.1	0.7	61.1*	1.23	0.933	1.75	-0.8	-0.9	-2.8
COc1ccc(/C=N/N2CCN(c3ccccc3OC)CC2)cc1OC	0.1	4.4	x	-1.2	0.8	10.3	x	x	x	x	x	x
COc1cc2ccccc2cc1C(=O)Nc1ccc(Br)cn1	2.2	5.0	7.6	-0.3	-0.3	86.1*	0.992	0.911	1.45	2.2	2.9	0.4
O=C(C[C@H]1CC[C@H]2[C@@H](COC[C@H](O)CN2C(=O)Cc2ccccc2)O1)NC1CCC1	x	x	x	x	x	-4.2	x	x	x	x	x	x
Nc1nc(SCc2ccccc2)c2ncn(C3CCCCC3)c2n1	1.3	0.8	8.7	-1.2	1.2	84.6*	0.993	0.78*	1.46	1.5	21.2	-10.0
SMILES	hcDAF-12 act	hgDAF12 agonist	Wnt act	ssDAF-12 act	DAX1 inh	esBAF inh	Ring1 derepress	Fgf4 repress	esBAF Bmi1 qPCR	A549 cytotox	HepG2 cytotox SP	HEK293 cytotox SP
CCOC(=O)c1cnc(SCC(=O)c2ccccc2)nc1N	0.5	5.8	x	-0.3	1.8	16.1	x	x	x	x	x	x
CN1CCN(C(=O)C[C@H]2C[C@@H]3c4cc(NC(=O)C5CCOCC5)ccc4O[C@@H]3[C@@H](CO)O2)CC1	x	x	x	x	x	5.1	x	x	x	x	x	x
Cc1cc2nc(C(C)(C)C)c(Cc3cccc(Cl)c3)n2c(C)c1Br	2.6	2.4	-3.1	-0.6	0.2	x	x	x	x	x	x	x
C=CCNc1nc(NCc2cccc(OC)c2)c2sc(-c3ccccc3)cc2n1	2.1	3.7	-2.3	-1.4	-1.0	70.9*	3.7*	0.3*	17.3*	-7.5	-48.0	-65.9*
COc1cccc(Nc2cc(C)c3ccccc3n2)c1	3.5	7.6	13.3	-0.8	-0.1	65.6*	1.11	0.884	1.83	-9.1	-44.5	-25.4
C[C@@H]1CN([C@@H](C)CO)C(=O)Cc2cc(NC(=O)Nc3ccc(F)cc3)ccc2O[C@H]1CN(C)S(=O)(=O)c1cccs1	x	x	x	x	x	1.0	x	x	x	x	x	x
CN(C)c1ccc(C(=O)c2ccccc2)cc1	1.5	9.3	23.9	2.0*	0.2	57.7*	1.06	u	1.46	-6.8	4.0	0.5
c1ccc(-c2nn[nH]n2)cc1	0.7	-1.6	0.4	-1.2	-0.3	x	x	x	x	x	x	x
CCNC(=O)O/N=C(\C)c1sc(-c2ccccc2)nc1C	0.3	2.3	8.8	-0.7	0.3	62.6*	0.965	0.804	1.7	-7.5	-17.1	-17.8
COc1ccc(C)cc1NC(=O)ON=C1CCCCC1	-0.2	2.2	-0.7	-0.9	0.2	x	x	x	x	x	x	x

Screening results from PubChem BioAssay.
